Structures are written as SMILES. In all, about 52,000 compounds went through this assay and about 4,300 (8.3%) were called active. Only a selection was taken, and actives are over-represented in it overall. Values without a mark were called inactive. Rule as the data show it: active = survival mostly below about 52% (no sharp cut-off); inactive = mostly above about 56%.

The test system of this test is DeltatarO mutant. Put plainly: growth inhibition of S. aureus wild type versus tarO mutant, primary screen, teichoic acid synthesis inhibitors, RN4220, OD600 (AID 463173). The conditions noted are these: OD600, 18 h, hits give low values, screened at 18.75 µg/mL (by protocol).
As to `Cn1c(=O)cc(SCC(=O)NCCc2ccc(Cl)cc2)c2cc(Cl)ccc21`, the survival was 75%.
For `COc1ccc(-c2nc3ccccc3s2)cc1NC(=O)c1cccc([N+](=O)[O-])c1C`, the survival was 38% (active).
For `O=C(Nc1cccc(-c2nc3cccnc3s2)c1)c1cccc(Br)c1` the value was 32% (active).
For `Cc1c(Cl)cccc1-c1ccc(CNCCSc2nnnn2-c2ccccc2)o1` the value was 62%; for `Cc1ccc(Cn2c(=O)c3cccnc3n(CC(=O)Nc3cc(Cl)ccc3C)c2=O)cc1`, 85%; for `COc1ccccc1CN1C(=O)CN(C2CCCCCC2)C(=O)C1c1ccc(C)cc1` (stereo not drawn), 88%.
Take `Cc1ccc(C)c(NC(=O)c2ccc3c(c2)CCCN3S(C)(=O)=O)c1`: the survival was 81%.
Regarding `COc1ccc(NC(=O)CCCSc2nc(-c3ccco3)cc(C(F)(F)F)n2)cc1OC`, the survival was 45%.
Turning to `CCN1C(=O)C(O)(c2c[nH]c3ccccc23)c2cc(Br)ccc21` (stereo not drawn), the survival was 55% (active).
For the compound `Cc1cccc(C(=O)Nc2cccc(C(=O)OCc3cc(=O)n4nc(C(C)C)sc4n3)c2)c1`, the survival was 113%.
For the compound `Cc1ccc(CN(Cc2ccco2)C(=O)COc2ccc(Cl)cc2Cl)cc1`, the survival is 96%.
As to `COc1ccccc1NC(=O)c1c(NC(=O)c2ccccc2F)sc2c1CCC2`, the survival was 136%.
On to `COc1cc(OC)c(NC(=O)CCn2cccn2)cc1Cl`, for which the survival is 79%.
As to `COc1ccc(Cl)cc1NC(=O)CN1C(=O)C(C)(C)c2cc(S(=O)(=O)N3CCCCC3)ccc21`, the survival is 70%.
Consider `CCOc1ccc(CC(=O)NCCc2csc(-c3ccc(C(F)(F)F)cc3)n2)cc1`, for which the survival was 77%.
In the case of `O=C(NCc1ccc2c(c1)CCN2C(=O)c1ccc(F)cc1)c1cc2ccccc2[nH]1` it was 97%; in that of `CC(=O)N1CCc2c(sc3c2c(=O)n(-c2ccccc2Cl)c(=O)n3Cc2cccc(C)c2)C1`, 74%.
Take `COc1ccc(C(=O)CC2(O)C(=O)N(CCc3ccccc3)c3ccc(Br)cc32)cc1OC` (stereo not drawn): the survival was 53%.
Regarding `CCOC(=O)c1c(NC(=O)c2cc(-c3ccc(Cl)cc3)on2)sc2c1CCCC2`, the survival is 68%.
`Cc1ccc(-c2nc(C)c(CCNC(=O)C(=O)Nc3ccc(C)c(Cl)c3)s2)cc1`: the survival was 74%.
For `Cc1oc2ncn(CC(C)C)c(=O)c2c1C(=O)NCCCN1CCCCC1` the value was 101%.
Consider `COc1ccc(O)c(C2Nc3ccccc3-n3c(-c4ccccc4)c4c(=O)n(C)c(=O)n(C)c4c32)c1` (stereo not drawn), for which the survival was 3% (active).
Consider `Cn1c(=O)sc2cc(NS(=O)(=O)c3ccc(C(C)(C)C)cc3)ccc21`, for which the survival is 92%.
For `CCCCc1ccc(NC(=O)Cn2nnc3sc4c(c3c2=O)CCC(C)C4)cc1` (stereo not drawn), the survival was 58%.
As for `COc1cccc(-c2ccc3c(N)c(C(=O)Nc4cc(C(F)(F)F)ccc4OC)sc3n2)c1`, the survival is 89%.
Take `O=C(NCc1ccc(Cl)cc1)C1CCCN(c2nc3ccccc3n3cccc23)C1` (stereo not drawn): the survival was 82%.
Take `COc1cccc(NC(=O)N(Cc2c[nH]c3ccccc23)C2CCCCC2)c1`: the survival was 65%.
On to `Cc1ccc(C)c(NC(=O)Cn2c(=O)n(CCC(=O)NCc3ccc4c(c3)OCO4)c(=O)c3ccccc32)c1`, for which the survival was 104%.
`CCN(CC)CCCNc1nc(C)nc2c1nnn2Cc1ccccc1`: the survival was 94%.
For `CCCNC(=O)CN1C(=O)COc2ccc(S(=O)(=O)N3CCCC3)cc21` the value was 86%; for `O=S(=O)(Nc1ccc(O)cc1)c1cccs1`, 83%.
In the case of `OC(c1ccccc1)c1nc2ccccc2n1Cc1c(F)cccc1Cl` (stereo not drawn), the survival was 74%.
Consider `CN1CCN(C(=O)C23CC4CC(CC(C4)C2)C3)CC1`, for which the survival was 111%.
In the case of `Fc1ccccc1OCc1nc(-c2ccc(-n3cccc3)cc2)no1`, the survival is 75%.
For `CCOC(=O)c1cccc(NC(=O)CCc2c(C)nc3c4cccnc4nn3c2C)c1`, the survival was 100%.
For the compound `Cc1cccc(NC(=O)CSc2nc3c(sc4ccccc43)c(=O)n2CCCC(=O)NC2CCCC2)c1`, the survival was 87%.
Turning to `CCOc1ccc(N2CC(c3nc4ccccc4n3CCCOc3ccc(OC)cc3)CC2=O)cc1` (stereo not drawn), the survival is 44% (active).
As for `Cc1ccc2occ(CC(=O)Nc3nnc(C(C)C)s3)c2c1`, the survival is 70%.
Consider `Cc1ccccc1C(=O)Nc1cccc(OCc2cc(=O)n3c4c(sc3n2)CCCC4)c1`, for which the survival was 101%.
Regarding `Cc1ccc(CN(C(=O)COc2ccc(C)c(C)c2)C2CCS(=O)(=O)C2)o1` (stereo not drawn), the survival is 92%.
As to `CCOC(=O)/C(C#N)=C\C1=C(N2CCCC2)CC(C)(C)OC1`, the survival is 91%.
For `O=S(=O)(NCC(c1ccco1)N1CCOCC1)c1ccc(Cl)cc1` (stereo not drawn), the survival is 86%.
In the case of `COc1ccc(CNC(=O)CN2C(=O)COc3ccccc32)c(OC)c1` it was 89%; in that of `CCOc1ccc(-c2nnc(SCC(=O)NCc3ccccc3)nc2-c2ccc(OCC)c(OC)c2)cc1OC`, 80%.
Turning to `Oc1cccc(-c2nc(-c3cccs3)c(-c3cccs3)[nH]2)c1`, the survival is 4% (active).
`COCc1[nH]nc2c1C(c1ccc(F)c(F)c1)C(C#N)=C(N)O2` (stereo not drawn): the survival was 74%.
On to `Cc1ccc(-n2nc(C(=O)N3CCCCC3)c(=O)n(C)c2=O)cc1`, for which the survival was 52% (active).
On to `O=S(=O)(Nc1cccc(-c2ccc(N3CCOCC3)nn2)c1)c1ccc(F)cc1F`, for which the survival was 62%.
As for `Oc1ccccc1C1OC2CCCCC2C2=CCCCC21` (stereo not drawn), the survival is 34% (active).
For `COc1cc(NC(=O)Cn2c(=O)n(Cc3ccco3)c(=O)c3oc4ccccc4c32)cc(OC)c1` the value was 38% (active).
Consider `O=C(NC1CCCC1)C(c1ccccc1)N(C(=O)c1ccco1)C1CCCC1` (stereo not drawn), for which the survival is 79%.
On to `CCSc1nc2n(n1)C(c1ccc(Cl)cc1Cl)C(C(=O)Nc1ccccc1C)=C(C)N2` (stereo not drawn), for which the survival is 67%.
As for `O=C(COc1ccccc1)N(Cc1cccnc1)c1nc2c(F)cccc2s1`, the survival was 84%.
With `O=C(NCC(c1cccnc1)N1CCc2ccccc21)C(=O)Nc1ccccc1F` (stereo not drawn), the survival was 101%.
As for `COc1cc(C(=O)Nc2ccc(NC(=O)c3ccc(Br)cc3)cc2)cc(OC)c1OC`, the survival is 75%.
`COc1ccc(Cn2ccc3nc(C)c(C(=O)Nc4ccc(OC)cc4OC)cc3c2=O)cc1`: the survival is 8% (active).
For `CC(C)c1ccc(NC(=O)C2(C)Cc3ccccc3C(=O)O2)cc1` (stereo not drawn) the value was 106%; for `Cc1cccc(Cc2c(C)nc3nc(SCC(=O)NCc4ccccc4)nn3c2C)c1`, 40% (active).
In the case of `Cc1ccc(NC(=O)c2c(NC(=O)Cc3ccccc3)sc3c2CCCC3)cc1`, the survival is 28% (active).
Take `CC1(C)CC(=O)C(C=NCCCN2CCCC2=O)=C(O)C1`: the survival was 94%.
`CCN(CC)CCCNC(=O)CN1C(=O)COc2ccc(S(=O)(=O)N3CCC(C)CC3)cc21`: the survival was 101%.
Regarding `Cc1nn(-c2ccccc2)c(OC(=O)C(C)C)c1Sc1ccccc1`, the survival was 48%.
Turning to `Cc1ccccc1-c1ccnc2c(-c3ccc(F)cc3)c(C)nn12`, the survival was 6% (active).
As to `CC1CCN(C(=O)c2cc3c(=O)n(C)c4ccccc4c3s2)CC1`, the survival was 88%.
Take `CC1(C)c2ssc(=S)c2-c2ccccc2N1C(=O)CSC#N`: the survival was 106%.
Take `O=C(CCSCc1cnn(-c2ccccc2)c1-n1cccc1)NCc1ccc(Cl)cc1`: the survival is 63%.
For the compound `Cc1ccccc1C1C(C#N)=C(N)NC(S)=C1C#N` (stereo not drawn), the survival was 93%.
In the case of `Cc1ccc(CN2c3ccccc3-c3nc(SCC(=O)NCc4ccccc4)ncc3S2(=O)=O)cc1` it was 17% (active); in that of `Cc1ccc(CNC(=O)CN(c2ccc(C(C)C)cc2)S(=O)(=O)c2c(C)n[nH]c2C)cc1`, 43% (active); in that of `CN1CCN(C(=O)C2CCN(S(C)(=O)=O)CC2)CC1`, 83%.
For the compound `Cc1ccccc1OCC(O)Cn1c(=N)n(CCN2CCCCC2)c2ccccc21` (stereo not drawn), the survival is 71%.
For the compound `Cc1ccccc1Cn1c(=O)n(-c2ccc(Cl)cc2)c(=O)c2c3c(sc21)CCCC3`, the survival is 114%.
In the case of `CCN(Cc1ccccc1)C(=O)CN1C(=O)COc2ccc(S(=O)(=O)NC3CCCC3)cc21`, the survival is 78%.
On to `Cc1cc2c(cc1NC(=O)c1ccc(C(C)(C)C)cc1)n(C)c(=O)c(=O)n2C`, for which the survival was 84%.
For `CCN(CC)CCCNc1cc(-c2ccccc2)nc(C)n1` the value was 65%.
Regarding `O=C(Nc1ccc2oc(-c3ccc4ccccc4c3)nc2c1)c1cccc(Cl)c1Cl`, the survival was 63%.
For `Cc1ccc(-c2cc(C(=O)O)n(Cc3ccccc3)n2)cc1` the value was 67%.
With `CCCCS(=O)(=O)c1oc(-c2ccc(F)cc2)nc1S(=O)(=O)c1ccc(C)cc1`, the survival is 30% (active).
Regarding `Cc1nc2nc(NC(=O)c3cccc(Cl)c3)[nH]n2c(=O)c1Cc1ccccc1`, the survival is 111%.
As for `CCOC(=O)C1CCN(C(=O)CSc2c3c(nc4ccc(Cl)cc24)CCCC3)CC1`, the survival is 39% (active).
Take `COc1ccc(C)cc1NC(=O)c1ccc2c(c1)CCN2S(=O)(=O)c1ccc(Cl)cc1`: the survival was 79%.
As to `Cc1cc(C)cc(-n2cnc3cc(C(=O)NCCc4ccccc4)ccc32)c1`, the survival was 78%.
Regarding `COc1ccccc1NC(=O)N1c2ccccc2Sc2ccccc21`, the survival was -6% (active).
Consider `CCc1nnc2c3ccccc3nc(N3CCN(c4cc(Cl)ccc4C)CC3)n12`, for which the survival was 104%.
For `COC(=O)c1ccc(Cn2c(SCc3ccccc3F)nc3ccncc32)cc1` the value was 42% (active); for `O=C(Cn1c(=O)c2cccn2c2ccccc21)Nc1cc(F)ccc1F`, 44%.
With `CC(=O)NC1(c2ccccc2)CCN(Cc2nnnn2C(C)(C)C)CC1`, the survival is 91%.
As for `CC(Oc1ccccc1F)C(=O)Nc1ccc(-c2nc3ccccc3s2)cc1` (stereo not drawn), the survival is 107%.
In the case of `COc1ccccc1-c1cc(C(F)(F)F)nc(S(=O)(=O)CCCC(=O)Nc2ccccc2F)n1`, the survival is 70%.
`COc1nc(N2CCCCCC2)nc(N2CCCCCC2)n1`: the survival was 66%.
With `O=C(CN(c1cc(C(F)(F)F)ccc1Cl)S(=O)(=O)c1ccccc1)NCCc1ccccc1`, the survival was 66%.
Regarding `CC(NC(=O)C1CCN(C(=O)N2CCOc3ccc(Cl)cc32)CC1)c1ccccc1` (stereo not drawn), the survival was 50%.
In the case of `CCOc1ccc(Nc2c(S(=O)(=O)c3ccc(Cl)cc3)cnc3ccc(OCC)cc23)cc1`, the survival is 66%.

The values above are taken from PubChem BioAssay AID463173 (ICCB-Longwood Screening Facility, Harvard Medical School, 2010).
